In PubChem BioAssay (NCI):
Compounds without any hit were thinned out: in the full panel of roughly 83,000, 20% have a hit.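 Cells were grown in 96-well plates and exposed to the test compound at a single concentration for 48 hours; results are reported as percent growth, with values below 10 considered active.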 Calls of active or inactive are those of the source.

Test system: SF-268 CNS
Assay: NCI-60 one-dose screen, 48 h (100 = growth as untreated, 0 = no growth, -100 = all killed)
Settings: 10 µM unless noted

| Compound | growth |
| --- | --- |
| CC(=O)c1c(Nc2cccc(F)c2)[nH]c2c(Cl)cc(Cl)c(Cl)c2c1=O | 19.2% (inactive) |
| COC12C=C/C(=C(/C(=O)OCc3csc(SC)n3)C(=O)CCCCCCCCC3(OC)C=C/C(=C(/C(=O)OCc4cnc(SC)s4)C(=O)CCCCCCCC1)O3)O2 (stereo not given) | 44.7% (inactive) |
| COC12C=C/C(=C(/C(=O)OCCSc3ccnn3C)C(=O)CCCCCCCCC3(OC)C=C/C(=C(/C(=O)OCCSc4ccnn4C)C(=O)CCCCCCCC1)O3)O2 | 16% (inactive) |
| O=C(/C=C/C12c3ccccc3C(c3ccccc31)C1C(=O)NC(=O)C12)c1ccco1 (stereo not given) | 28.7% (inactive) |

Test system: SF-295 CNS
Assay: as above
Settings: 10 µM unless noted

| Compound | growth |
| --- | --- |
| Cn1c2ccccc2c2c3c(c4c5cc(Br)ccc5n(C)c4c21)C(=O)N(O)C3=O | 25.9% (inactive) |
| c1ccc2cc(Cn3cc(CSc4nc5ccccc5s4)nn3)ccc2c1 | 96.5% (inactive) |
| COCCn1cc(-c2nc(-c3cc4cccnc4n3C)cs2)c2ccccc21 | 36.5% (inactive) |
| COc1ccc(C2[C@@H](Cl)C(=O)N2c2cc(OC)c(OC)c(OC)c2)cc1Cl (stereo not given in full) | 8.96% (active) |
| N#Cc1nn(-c2cc(=O)[nH]c3ccc(Br)cc23)c(N)c1C#N | 101% (inactive) |
| CC1=C2CC/C(C)=C/CC[C@]3(C)O[C@H]3CC/C(C)=C/[C@H]2OC1 | 91% (inactive) |
| CN(C)CCCn1c2c(c3cnccc3c1=O)C(=O)c1ccccc1-2 | 6.47% (active) |
| CN1CCOCCN(C)Cc2ccc3ccc(cc3c2)CN(C)CCOCCN(C)Cc2ccc3ccc(cc3c2)C1 | 103% (inactive) |
| COc1ccc2c(O)c(/C=C3\N=Nc4ncccc43)oc2c1C[C@@H]1CCNC[C@H]1F | 0.571% (active) |
| COc1cc(/C=C2\C(=O)N(CCCOc3cc(O)c4c(=O)cc(-c5ccccc5)oc4c3)c3ccccc32)cc(OC)c1O | 101% (inactive) |
| Cc1ccc(S(=O)(=O)c2nc(-c3ccccc3)oc2SCC(N)=O)cc1 | 98.9% (inactive) |
| C=CN(C(=O)N1CCN(c2cc3c(cc2F)c(=O)c(C(=O)O)cn3C2CC2)CC1)c1nc(-c2ccccc2)cs1 | 95.7% (inactive) |
| Cc1ccc(NC(=O)c2sc3nc(C)c(C(O)c4ccccc4)cc3c2N)cc1 (stereo not given) | 4.89% (active) |
| Nc1c(Br)cc2c(c1Br)Cc1cc([N+](=O)[O-])ccc1-2 | 117% (inactive) |
| Cn1cc(-c2nc3c(F)cc4[nH]ncc4c3c3c2CCCC3)c(C(F)(F)F)n1 | 49.2% (inactive) |
| CCCCCc1ccc(S(=O)(=O)Nc2ccc3nc(N)oc3c2)cc1 | 30.8% (inactive) |

| Compound | growth |
| --- | --- |
| Nc1ncnc2c1N=C(c1ccc(F)cc1)CC(c1cccc(Nc3ccnc4cc(Cl)ccc34)c1)N2 (stereo not given) | 72.1% (inactive) |
| CCOC(=O)c1[nH]cc2c1CCc1sc(Nc3ccccn3)nc1-2 | 86.5% (inactive) |
| C=C(C)[C@@H]1CC[C@]2(CO)CC[C@]3(C)[C@H](CC[C@@H]4[C@@](C)(CCCN)[C@H](C(=C)C)CC[C@]43C)[C@@H]12 | -75.5% (active) |
| CCN1C(=O)N(c2ccccc2)C2NC(=S)N(/N=C/C=C/c3ccccc3OC)C21 (stereo not given) | 14.2% (inactive) |
| CN1c2ccccc2S(=O)(=O)n2c(SCC(=O)Nc3nc4ccc(F)cc4s3)nnc21 | 124% (inactive) |
| Clc1ccc(Nc2nnc(CNc3ccccc3)c3ccccc23)cc1 | 14.3% (inactive) |
| N#C/C(=C\c1ccc(-c2cccc(Cl)c2)o1)C(=O)Nc1ncc(Cc2ccc(Cl)cc2)s1 | 45.3% (inactive) |
| CN(C)CCC(CCN(C)C)(C(=O)O)c1ccccc1 | 103% (inactive) |
| CC1(C)CC[C@]23CC[C@]4(C)[C@H](CC[C@@H]5[C@@]6(C)C/C(=C/O)C(=O)C(C)(C)[C@@H]6CC[C@]54C)[C@H]2[C@H]1OC3 | 103% (inactive) |
| CN(C)C1CN(C(=O)c2cc(-c3ccc4ncnc(N5CCc6cc(F)c(Cl)cc65)c4c3)cnc2N)C1 | 8.16% (active) |
| Cc1[nH]n(-c2cccc(Cl)c2)c(=O)c1/C=C1\C=c2ccccc2=CC1=O | 25.6% (inactive) |
| COCCn1cc(-c2csc(-c3c[nH]c4ccccc34)n2)c2cccnc21 | 25.8% (inactive) |
| COC(=O)c1c2c(c[n+]([O-])c1C)C(=O)C=C(NCc1ccccc1)C2=O | -93.7% (active) |
| ClC(Cl)c1nc(-c2ccccc2)n2nc(-c3ccccc3)cc2n1 | -13.1% (active) |
| CN(C)c1ccc([C@@H](C(=O)Nc2cccc([N+](=O)[O-])c2)N(C(=O)c2cc3ccccc3[nH]2)c2cccc([N+](=O)[O-])c2)cc1 | 100% (inactive) |
